Out of some 92,000 compounds screened, about 1,200 (1.3%) were called active. Shown is part of a subset that was picked to be rich in actives. A number with no mark means an inactive call.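 The calls were made as follows: active = activation above the mean of all tested compounds plus 3 SD (cut at about 9.5% in these data); inactive = the rest.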
Experiment: TTR transcription activators in neuroblastoma reporter cells, primary screen, cell-based, luminescence, SH-SY5Y, TTR promoter Gaussia luciferase (AID 1117267);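 also: cells exposed to compounds for one day before reading; 0% = median of all test compound wells on the plate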
Conditions: at 16.7 µM, hits give high values, 100% = recombinant luciferase protein wells

In order of rising activation:
1. Brc1ccc(-c2csc(N/N=C/c3cccnc3)n2)cc1  -4.96%
2. CN(CCc1ccccc1)C(=O)c1cccc(NC(=O)Cc2cccc(NC(=O)C3CCCN(C(=O)CCc4ccccc4)C3)c2)c1 (stereo unspecified)  -4.56%
3. COC(=O)COc1ccc2oc(=O)cc(C)c2c1  -3.29%
4. O=C1NC(=Nc2ccc(Cl)cc2)SC1Cc1cccc(Cl)c1Cl (stereo unspecified)  -2.63%
5. COC(=O)[C@@]12C[C@@H](CC(=O)N3CCCCC3)C(=O)N(Cc3ccc4c(c3)OCO4)C1=CCC(C)(C)C2  -2.52%
6. CCCNC(=O)c1onc(CSc2ccc(F)cc2)c1C(=O)NC(C)C  -2.47%
7. Cc1nc(Cl)cc(N/N=C/c2ccccc2)n1  -2.14%
8. CSCCC(c1nnnn1Cc1ccccc1)N1CCN(C/C=C/c2ccccc2)CC1 (stereo unspecified)  -2.08%
9. c1ccc(-c2c[nH]c(-c3ccccc3)c2)cc1  -1.9%
10. COc1ccc(CN2CN(C3CCCC3)CSC2=S)cc1  -1.82%
11. COC(=O)c1sc(N)c(C(=O)OC)c1COC(=O)CNS(=O)(=O)c1ccc(C)cc1  -1.81%
12. CC(=O)Nc1ccc(N2C(=O)CC(Sc3nccc(C)n3)C2=O)cc1 (stereo unspecified)  -1.45%
13. O=C(NNC(=O)c1ccc(-n2cncn2)c([N+](=O)[O-])c1)c1ccccc1  -1.38%
14. COC(=O)C1CCN(C(=O)c2ccc3oc(Cc4ccc(Cl)cc4)nc3c2)CC1  -1.37%
15. CC(C)(C)OC(=O)N/N=C/c1cn(-c2ccccc2)nc1-c1cccnc1  -1.28%
16. C/C(=C\C(=O)c1ccccc1)Nc1cccc(O)c1  -1.23%
17. COc1cc(C(=O)NNC(=O)CN2C(=O)NC3(CCCC3)C2=O)cc(OC)c1OC  -1.23%
18. Cc1c(NC(=O)C(=O)N/N=C/c2cccs2)c(=O)n(-c2ccccc2)n1C  -1.22%
19. O=C1CN(C(=O)COc2c(Cl)cccc2Cl)c2ccccc2N1  -1.21%
20. O=C(CSc1nc2cccc(F)c2c(=O)n1-c1ccccc1)Nc1ccc2c(c1)CCC2  -1.17%
21. O=C(Cc1ccccc1)Nc1cccc(NC(=O)c2ccccc2)c1  -1.17%
22. Cn1c2ccccc2c(=O)c2c(=O)n(Cc3ccco3)c(COc3ccccc3)nc21  -1.02%
23. O=C(O/N=C(/c1ccccc1)c1ccncc1)c1ccccc1[N+](=O)[O-]  -1%
24. CC(Oc1cccc(Cl)c1)C(=O)NC1CC(C)(C)NC(C)(C)C1 (stereo unspecified)  -0.86%
25. Nc1ccc2c(c1)C(O)c1ccc(Cl)cc1-2 (stereo unspecified)  -0.84%
26. CC(C)N(C(=O)[C@H]1C[C@H](CC(=O)NCCC2=CCCCC2)C(=O)N2CCc3c([nH]c4cc(CCC(=O)N(C)C)ccc34)[C@]12C)C(C)C  -0.83%
27. COc1ccc(S(=O)(=O)N(CC(=O)N/N=C/c2ccccc2C(=O)O)c2ccccc2OC)cc1  -0.82%
28. CC(=O)Nc1ccc(C(=O)Nc2nc(-c3cc(C)n(Cc4ccccc4)c3C)cs2)cc1  -0.51%
29. N#Cc1ccc(/C=C2\CCn3c2nc2cc(C(=O)O)ccc2c3=O)cc1  -0.49%
30. Cc1ccc(C(=O)NCCNC(=O)c2cnccn2)cc1  -0.47%
31. O=C(C1=C(O)C(=O)N(CCOCCO)C1c1ccccn1)c1cccs1 (stereo unspecified)  -0.44%
32. CCc1nn(CCCC(=O)Nc2ccc(C)c(C)c2)c(=O)c2cc3occc3n12  -0.44%
33. CCOC(=O)Cc1csc(NC(=O)COc2ccc3c(C)cc(=O)oc3c2)n1  -0.4%
34. Cc1nnc(SCC(=O)NNC(=O)c2ccc(Cl)cc2)n1CC1CCCO1 (stereo unspecified)  -0.27%
35. O=C(N/N=C/c1cccnc1)c1cc2ccccc2cc1O  -0.26%
36. COc1ccc(C(=O)N2CCCC(C(=O)c3ccccc3OC)C2)cc1OC (stereo unspecified)  -0.18%
37. COc1ccc2c(c1)O/C(=C\c1ccccc1O)C2=O  -0.14%
38. O=C(NNS(=O)(=O)c1ccccc1)c1cnn(-c2ccc(Cl)cc2)c1C(F)(F)F  -0.1%
39. CCOc1ccc(-c2cc(C(=O)N/N=C/c3ccc(O)cc3)c3ccccc3n2)cc1  -0.07%
40. O=C(c1cccc(S(=O)(=O)N2CCCCCC2)c1)N1CCN(Cc2ccccc2)CC1  -0.07%
41. COc1cc(NS(=O)(=O)c2ccc(NC(=O)c3ccc([N+](=O)[O-])cc3)cc2)ncn1  -0.02%
42. C(#CCN1CCOCC1)CCCN1CCOCC1  0.16%
43. O=C1CN(C(=O)COC(=O)/C=C/c2ccc(F)cc2)c2ccccc2N1  0.24%
44. C=CCOc1ccc(/C=C2\SC(=S)N(CCC(=O)O)C2=O)cc1  0.39%
45. CN(C)CCNC(=O)Cc1ccc([N+](=O)[O-])cc1  0.61%
46. Cc1ccc(C(=O)Nc2c(C#N)c(C)c(C)n2Cc2ccccc2)cc1  0.67%
47. O=C(Nc1nncs1)c1cccc(S(=O)(=O)N2CCCCC2)c1  0.77%
48. COc1cc(NS(=O)(=O)c2ccc(NC(=O)CN3C(=O)c4ccccc4C3=O)cc2)ncn1  0.85%
49. Cn1c(=O)c2cc(S(=O)(=O)NCCC(=O)Nc3ccc(F)cc3F)ccc2n(C)c1=O  0.89%
50. CC1CCN(S(=O)(=O)c2ccc(S(=O)(=O)NCc3cccnc3)cc2)CC1  1.06%
51. COc1ccc2[nH]c3c(=O)n(Cc4ccco4)cnc3c2c1  1.08%
52. O=C(COc1ccc(Cl)cc1Cl)NCCCNC(=O)c1cnccn1  1.09%
53. COc1ccc2c(CC(=O)OCC(=O)NC(N)=O)coc2c1  1.14%
54. O=S(=O)(Nc1ccccn1)c1cccc(S(=O)(=O)c2ccc(Cl)cc2)c1  1.15%
55. CCOC(=O)c1c(NC(=S)Nc2ccccc2C)sc2c1CCC2  1.24%
56. O=C(N=C1SC2CS(=O)(=O)CC2N1Cc1ccccc1)c1ccccc1 (stereo unspecified)  1.31%
57. CCC(C)C(=O)Nc1ccccc1N1CCN(c2ccc(F)cc2)CC1 (stereo unspecified)  1.32%
58. O=c1[nH]cccc1-c1nc2ccccc2n1Cc1ccc(Cl)cc1  1.33%
59. CC(=O)OCc1cc(=O)n(C)c(=O)n1C  1.42%
60. COC[C@@H]1CCCN1c1ccc2c(c1)O[C@H](C)CCN(C1CC1)S2(=O)=O  1.42%
61. O=c1ccnc(Nc2ccc(Cl)cc2)[nH]1  1.51%
62. O=c1c2c3c(sc2n(CCN2CCCC2)c(=O)n1Cc1ccccc1)CCCCC3  1.57%
63. Cc1nc2c(-c3ccc(F)cc3)c(C)nn2c(C)c1CCC(=O)N1CCN(c2ccccn2)CC1  1.67%
64. Cc1ccc(Sc2cc(C(=O)c3ccccc3C(=O)O)ccc2[N+](=O)[O-])cc1  1.71%
65. COc1cccc2cc(/C(C)=N/NC(=O)c3ccco3)oc12  1.86%
66. CC1Cc2ccccc2N1S(=O)(=O)c1cccc(C(=O)OCC(=O)N2CCOCC2)c1 (stereo unspecified)  2.01%
67. CCOCC(=O)Nc1sc2c(c1C(=O)OCC)CCCC2  2.19%
68. COC(=O)C[C@@H]1C=C[C@@H](NS(=O)(=O)c2cccc(OC)c2)[C@@H](CO)O1  2.56%
69. Cc1ccsc1C(=O)OCC(=O)NCCc1ccccc1  2.82%
70. Cn1c(=O)c2c(ncn2CC(=O)N2CCN(c3ccccc3)CC2)n(C)c1=O  3.74%
71. CCC(C)NCCOCCOc1ccc(Br)cc1C (stereo unspecified)  4.02%
72. COc1cc(NC(=S)N2CCCC(C)C2)cc(OC)c1OC (stereo unspecified)  4.11%
73. Cc1nn(C)cc1S(=O)(=O)N1CCN(c2ccc(F)cc2)CC1  5.22%
74. C=C(C)CNC(=S)N/N=C/c1ccccc1OCC(=O)O  8.68%

In the case of `Cc1c(C#N)c(NC(=O)c2ccccc2)n(Cc2ccccc2)c1C`, the activation is reported as 10.7% (active).
In the case of `CC(C)NC(=O)c1ccc(Sc2ccccc2)c([N+](=O)[O-])c1`, the activation is reported as 14.4% (active).
In the case of `CCOc1ccc(N=C2NC(=O)S/C2=C\c2ccc(O)cc2)cc1`, the activation is reported as 11.2% (active).
With `O=C1CN(C(=O)COC(=O)C2CC(=O)N(Cc3ccco3)C2)c2ccccc2N1` (stereo unspecified) the activation was 12.4% (active).
With `COc1ccc(S(=O)(=O)NCC(=O)NCc2cc(=O)n(C)c(=O)n2C)cc1F` the activation was 53.5% (active).
In the case of `O=C(Nc1cccc(O)c1)c1ccc(C(=O)c2ccccc2)o1`, the activation is reported as 15.8% (active).
In the case of `CC(=O)c1c(C)[nH]c(C(=O)COc2ccc3c(C)cc(=O)oc3c2)c1C`, the activation is reported as 11.5% (active).
With `COc1ccc(-c2oc3ncn(Cc4ccco4)c(=N)c3c2-c2ccc(OC)cc2)cc1` the activation was 11.8% (active).
For `O=C(NNC1=NCCC1)c1cccc(S(=O)(=O)N2CCCCC2)c1`, the activation was 12% (active).
In the case of `COc1ccc(C2c3ccc(O)cc3Oc3ncn(CCCO)c(=N)c32)cc1OC` (stereo unspecified), the activation is reported as 9.86% (active).
In the case of `O=C(CS(=O)(=O)c1ccccc1)Nc1ccc(S(=O)(=O)Nc2ccccn2)cc1`, the activation is reported as 11.2% (active).
In the case of `O=C(NCCCNC(=O)c1ccccc1Cl)c1cnccn1`, the activation is reported as 17.1% (active).
For `C(=N\n1cnnc1)/c1cccnc1`, the activation was 9.82% (active).
For `Cc1ccccc1/[N+]([O-])=C/c1ccncc1`, the activation was 11% (active).
For `COc1cc(N2C(=O)CC3(CCCC3)CC2=O)cc(OC)c1OC`, the activation was 11.7% (active).
In the case of `CCOC(=O)c1c(NC(=O)c2ccc(Br)o2)sc2c1CCCC2`, the activation is reported as 12.3% (active).
For `Cc1nc2nc(C)c(CCC(=O)N3CCN(c4ccccc4)CC3)c(C)n2n1`, the activation was 25.8% (active).

From PubChem BioAssay AID1117267 (The Scripps Research Institute Molecular Screening Center, 2014)
